Cycloheximide cs: affects cycloheximide protein synthesis inhibition readout, counter-screen. max response, %. AID 2314. cell reporter, cycloheximide protein synthesis inhibition counterscreen. 300,000 tested, 12% active; in the data active means max response mostly above about 13%, no sharp cut-off; inactive means mostly below about 14%; further: read at 38.3 µM for the half of the compounds with a filed dose; 0% is about no effect
Pf growth 96h: P. falciparum growth inhibition at 96 hour, primary screen for plastid delayed-death inhibitors | Potency, µM (highest dose often 28.7 µM), inactives show at the highest dose activity change, negative = inhibition, hits mostly inhibitors | P. falciparum luciferase reporter growth, 96 h | 320,000 tested, 6.9% active | AID 504834; further: potency means the concentration at half of the fitted maximal effect; on the % scale 0 is the no-effect control and ±100 the full control effect
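96 h incubation, 37 C, 5% CO2, of luciferase-reporter P. falciparum-infected RBCs (2% hematocrit, 0.05% parasitemia final) with test compounds; endpoint luminescence.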
Shiga inhibitor: inhibitors of Shiga toxin in Vero cells; 290,000 tested, 9.2% active; Vero cells, Shiga toxin protein synthesis inhibition reporter; inhibition, % at 38.7 µM; in the data active means inhibition mostly above about 28%, no sharp cut-off; inactive means mostly below about 43%; further: 0% is about no effect
Pf growth 48h: inhibits P. falciparum growth in the first generation, 48 h. Potency, µM (titrated, usually from 28.7 µM), for the others: at the top dose activity change, negative = inhibition, most hits filed as inhibitors. 310,000 tested, 5.9% active. P. falciparum luciferase growth in erythrocytes, 48 h; further: potency means the concentration at half of the fitted maximal effect; on the % scale 0 is the no-effect control and ±100 the full control effect
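Cell-based growth assay: transgenic P. falciparum expressing firefly luciferase, cultured in red cells within RPMI 1640 containing 0.5% w/v Albumax, 24 mM bicarbonate and gentamycin. A drop in luciferase activity indicates inhibition.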
Numbers without * were called inactive; i = inactive; ? = inconclusive; . = not tested or not shown. Sampled rows, rich in hits. Any-hit rate of the full collection: about 21%. Unless noted, the call rests on the fitted dose curve; in most records, active means well fitted inhibition curve with a large enough effect; inconclusive means small, poorly fitted or top-dose-only effect, or another doubt; inactive means no such curve, though single readings can be large or run the other way.

SMILES	Cycloheximide cs	Pf growth 96h	Shiga inhibitor	Pf growth 48h
Oc1c(Br)cc(C=Nc2ccc3nc(-c4ccccc4)[nH]c3c2)c(O)c1Br	52*	17%	75*	?
COc1ccc2nccc(C(N)=O)c2c1	-1	0%	-5	21%
COCCNC(=O)C1CC(c2cccc([N+](=O)[O-])c2)=NO1 (stereo not drawn)	-3	24%	-21	-1%
O=C(N[C@H](Cc1cc(=O)[nH]c2ccccc12)C(=O)O)c1ccc(Cl)cc1	-4	-1%	19	-6%
CCOC(=O)N1CCN(C(=O)c2ccc(Cl)c(NC(=O)c3cccs3)c2)CC1	.	?	.	10µM*
CCOc1ccc(C(=O)c2ccncc2)cc1	10	.	17	3%
Brc1ccc(OCc2nc3ccccc3[nH]2)cc1	55*	169%	94*	143%
COc1ccc(CN(C)CC(=O)Nc2cc3oc4ccccc4c3cc2OC)c(OC)c1	0	9.3µM*	1	?
Cc1cc(C)nc(SCC(=O)N2CCC(C(N)=O)CC2)n1	-4	.	-2	20%
O=C(Nc1cc(C(F)(F)F)cc(C(F)(F)F)c1)c1ccc(Cn2cc(C(F)(F)F)ccc2=O)cc1	-1	?	-2	?
CCOC(=O)C1CCN(C(=O)c2cc3cc4ccc(OC)cc4nc3o2)CC1	-8	?	15	83%
O=C(CN1CCC(O)CC1)N1c2ccccc2C=Cc2ccccc21	5	2%	1	-13%
Cc1ccc(/C=C/c2ccc(N(C)C)cc2)[n+](C)c1	-5	219%	15	1.2µM*
Cc1ccc(NC(=O)c2sc(Cl)nc2-c2ccccc2)cc1C	-3	.	-22	7%
Cn1cnnc1SCc1ccc(C(=O)O)cc1	-5	21%	-18	0%
COC(=O)c1c(S(C)(=O)=O)nc(-c2ccccc2)[nH]c1=O	-5	?	12	-17%
COc1ccc(-c2nc(CS(=O)CC(=O)NC3CCC(C)CC3)c(C)o2)cc1OC (stereo not drawn)	33*	13%	60*	52%
Cc1ccc2nc(NC(=O)CN3C(=O)C4CC=CCC4C3=O)sc2c1 (stereo not drawn)	14*	65%	14	33%
O=C(Cn1c2ccc(F)cc2c2nc3n(c(=O)c21)CCS3)NCC1CCCO1 (stereo not drawn)	9	21%	-8	8%
C/C(=C\C(=O)c1ccccc1)Nc1ccc(O)cc1	89*	.	174*	107%
Cc1ccc(C)c(OCCn2c(=O)c3c(ncn3C3CCCC3)n(Cc3ccccc3)c2=O)c1	-1	2.6µM*	-3	12µM*
COc1cc(OC)cc(C(=O)Nc2ccc(Cn3ccnc3)cc2)c1	15*	22%	25	?
CC(C)Cc1ccc(C(C)C(=O)Nc2ccccc2O)cc1 (stereo not drawn)	-3	-30%	10	?
CC(=O)c1c(C(C)=O)c(C)n(Cc2ccc(Cl)cc2)c1C	1	1.5µM*	-18	.
Cc1cccc(C)c1NC(=O)C(C)Sc1n[nH]c(-c2ccncc2)n1 (stereo not drawn)	-5	63%	-13	11%
SMILES	Cycloheximide cs	Pf growth 96h	Shiga inhibitor	Pf growth 48h
Clc1ccc2[nH]c3c(NCCN4CCOCC4)ncnc3c2c1	7	30%	24	3.7µM*
CC(=O)N(CCC1(C(C)C)CCOC(C)(C)C1)C(C)c1cccs1 (stereo not drawn)	9	?	-4	?
Cc1cccc(C)c1OCC(=O)NC1CC1	-4	2%	-16	2.9µM*
NC(=O)c1ccsc1NC(=O)Cc1ccc([N+](=O)[O-])cc1	31*	46%	32	12%
COc1ccc2c(CC(=O)Nc3ccccc3OC)coc2c1	16	69%	54	18%
CC[C@H](C)[C@H](NC(=O)[C@H](CCC(=O)O)NC(=O)CNC(=O)[C@@H](NC(=O)[C@@H]1CCCN1C(=O)[C@@H](NC(=O)[C@@H]1CCCN1C(=O)[C@@H]1CCCN1C(=O)[C@H](CC(N)=O)NC(=O)[C@H](CC(N)=O)NC(=O)[C@@H](NC(=O)[C@H](CCSC)NC(=O)[C@H](Cc1c[nH]c2ccccc12)NC(=O)CNC(=O)[C@@H](NC(=O)[C@H](CCC(N)=O)NC(=O)[C@@H](N)CCC(=O)O)[C@@H](C)CC)[C@@H](C)O)[C@@H](C)CC)C(C)C)C(=O)O	-2	.	-5	.
CC(=O)Nc1ccc(-c2cc(NC(C)=O)n(-c3ccccc3)n2)cc1	-2	45%	-18	8%
Cc1ccccc1C(=O)Nc1ccccn1	32*	7%	57*	23%
CN1C(=O)[C@H]2[C@@H](/C=C/c3ccccc3)N3C(=O)CN(Cc4ccc(-c5ccccc5)cc4)C(=O)[C@@]3(Cc3ccccc3)[C@H]2C1=O	-2	?	1	?
CC1C(=O)N(Cc2ccccc2F)c2ccccc2N1C(=O)c1c(F)cccc1F (stereo not drawn)	-7	?	14	?
CCOc1ccc(NC(=O)CCC(=O)Oc2ccc(C)cc2)cc1	13	-13%	22	7%
O=C(CCCCn1c(=S)[nH]c2ccsc2c1=O)NCc1ccc2c(c1)OCO2	4	51%	-10	0%
Cc1ccc(-c2nc(-c3ccc(Cl)cc3)sc2CC(=O)O)c(C)c1	28*	?	7	3%
CCn1nc(C)cc1C(=O)N1CCCC(C(=O)c2ccc(OC)cc2C)C1 (stereo not drawn)	-3	-3%	-4	-9%
CN1CCc2c(OCC(=O)N3CCCc4ccccc43)cccc2C1=O	-2	?	-2	0%
CCc1ccc(/C=C2/SC(=S)N(CC(=O)Nc3nc4ccccc4s3)C2=O)cc1	22*	201%	78*	52%
COc1ccc(OCCCC(=O)Nc2ccc(OC)c(S(=O)(=O)N3CCOCC3)c2)cc1	.	?	.	-15%
O=C(Cc1ccc(-n2cccc2)cc1)N1CCc2ccccc21	20*	?	47	.
O=S(=O)(NCCc1ccccc1F)c1cccc(S(=O)(=O)N2CCOCC2)c1	-2	6.6µM*	-9	-5%
COc1ccc2[nH]c3c(N4CCN(Cc5ccc6c(c5)OCO6)CC4)ncnc3c2c1	-8	5.9µM*	-34	4.1µM*
CN(C)C(CNC(=O)CCS(=O)(=O)c1ccccc1)c1ccccc1 (stereo not drawn)	9	32%	15	35%
O=C(Nc1ccc2c(c1)OCO2)c1ccc2c(c1)OCO2	40*	393%	67*	275%
CC(=O)Nc1ccc(NC(=S)Nc2ccc(F)cc2)cc1	-1	?	20	4%
COc1cc2c(cc1NC(=O)COC(=O)[C@@H](NS(=O)(=O)c1ccccc1)C(C)C)oc1ccccc12	11*	53%	56*	14%
O=C(Nc1ccc(Oc2ccccc2)cc1)c1ccc(Cn2c(=O)[nH]c3ccsc3c2=O)cc1	-6	13µM*	-14	18%
SMILES	Cycloheximide cs	Pf growth 96h	Shiga inhibitor	Pf growth 48h
COc1cc(C(=O)N(C)C2CCCN(Cc3ccccc3F)C2)cc(OC)c1OC (stereo not drawn)	-4	?	-8	-16%
CN(C)c1ccc(S(=O)(=O)NCC(=O)NCCOc2ccccc2F)cc1[N+](=O)[O-]	.	-17%	.	5%
Cc1cc(C)cc(-n2c(=O)c3ccccc3n(CC(=O)NCC3CCCO3)c2=O)c1 (stereo not drawn)	-3	0%	-10	36%
N/C(=N\OC(=O)c1ccc2ccccc2c1)c1ccncc1	37*	14%	117*	?
Cc1ccc(C)c(-c2cc(C(=O)Nc3nccs3)c3ccccc3n2)c1	11	1.9µM*	2	?
Cc1cc(C(=O)NCC2CCCCC2)ccc1[N+](=O)[O-]	24*	28%	84*	24%
Cc1ccc2c(CSc3nnc4ccccn34)cc(=O)oc2c1C	17	-12%	60*	34%
CCc1c(C)sc(NC(=O)OC)c1C(=O)N1CCCCC1	2	2%	52	-8%
CCN1CCN(C(=O)/C(=C/c2cccs2)NC(=O)c2ccc(C)c(C)c2)CC1	-4	14%	-31	-1%
Cc1cc2cc(C(=O)N3CCc4c([nH]c5ccccc45)C3c3ccccn3)ccc2o1 (stereo not drawn)	6	9.3µM*	4	10µM*
O=S(=O)(CC(CN1CCCC1)N1CCCC1)c1ccc2ccccc2c1 (stereo not drawn)	2	4.1µM*	3	?
Cc1ccc(CSc2nn3c(=O)c(C)nnc3s2)cc1	-6	?	-5	8.3µM*
